# Screens: PubChem BioAssay, several laboratories
# tim23-1 inh = growth inhibitors of tim23-1 mutant yeast; inhibition, % at 20 µM; actives 1.3% (n = 330,000); S. cerevisiae tim23-1 growth, BacTiter-Glo luminescence, 24 h; AID 463212;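 active = growth inhibition of the mutant yeast at or above 50%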;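 also: temperature-sensitive mutant grown at 25 °C; plate controls were DMSO-treated mutant yeast for no effect and medium wells lacking yeast for full effect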
# tim10-1 inh = inhibits growth of tim10-1 mutant yeast; S. cerevisiae tim10-1 ts strain growth, BacTiter-Glo, 24 h; inhibition, % at 20 µM; actives 2.2% (n = 330,000); AID 463190;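 active = inhibition of at least 40%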;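 also: mutant grown at 25 °C; 0% = DMSO wells with yeast and 100% = wells holding no yeast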
# TIM10 inh = inhibits growth of TIM10 yeast strain. actives 1.4% (n = 330,000). S. cerevisiae TIM10 strain growth, BacTiter-Glo luminescence, 24 h. inhibition, % at 10 µM;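 active = inhibition of 40% or more at the single tested concentration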;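 also: wild-type TIM10 isogenic control strain grown at permissive 25 °C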
# SKKanGAS inh = inhibitors of SKKanGAS S. pyogenes growth in kanamycin (SK-promoter or general growth effect). actives 1.3% (n = 300,000). inhibition, % at 7.5 µM. BacTiter-Glo, 6 h. AID 1662;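 active = mean replicate score, as percent of positive control median, at least 50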;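 also: strain carries kanamycin resistance gene driven by streptokinase promoter and grows in 40 µg/ml kanamycin; loss of luminescence reflects streptokinase promoter inhibition or plain growth inhibition; 0% = median of DMSO wells and 100% = positive control at its reference dose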
# NALP3 yeast inh = blocks the NALP3 inflammasome reconstituted in yeast | Yeast reconstituted NLRP3/ASC/caspase-1, beta-gal luminescence, 24 h | inhibition, % at 10 µM | actives 0.39% (n = 330,000);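 active = inhibition of 50% or more; inactive = inhibition below 50%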;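 also: plate controls were induced DMSO wells for no effect and uninduced yeast grown without galactose for full effect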
# PfHsp90 set2 = reduces growth (ATP signal) of yeast expressing P. falciparum Hsp90. S. cerevisiae expressing PfHsp90, BacTiter-Glo ATP, 48 h; yeast lacking PDR1 and PDR3 efflux regulators. inhibition, % at 9.4 µM. actives 0.32% (n = 310,000). AID 504621;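 active = every replicate shows inhibition above about 80%, whatever the replicate mean, limit read from the data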;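 also: 0% = DMSO neutral controls and 100% = 20 µM radicicol positive controls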
# An asterisk follows results filed as active; · = no result shown. Rows were chosen to be rich in hits. Some 4.5% of all compounds tested hit in one or more screens of this group.
SMILES,tim23-1 inh,tim10-1 inh,TIM10 inh,SKKanGAS inh,NALP3 yeast inh,PfHsp90 set2
O=C(NN=C1c2ccccc2-c2ccccc21)c1cccc(Br)c1,-26.4,17.4,24.4,71.8*,15.9,-7.6
CN(C)S(=O)(=O)c1ccc(C(=O)Nc2nnc(-c3ccc4c(c3)CCCC4)o2)cc1,2.4,12.0,-0.9,94.3*,-5.0,-19.3
Cc1ccc(NC(=S)N(CCN2CCOCC2)Cc2ccccc2F)cc1,20.9,24.7,5.5,-4.9,11.2,-13.6
CCCN(C(=O)c1ccc(N2CCCC2=O)cc1)C1CCS(=O)(=O)C1 (stereo not given),-3.2,-6.5,-5.8,·,14.1,·
CCN(CC)c1ccc(/C=C2/SC(=O)N(C(C)C)C2=O)o1,·,·,·,-11.5,·,85.8*
Cc1ccc(S(=O)(=O)N2CCC[C@H]2C(=O)OCCN2C(=O)c3ccccc3C2=O)cc1,23.4,18.9,4.1,·,17.0,-4.0
CC(C)c1ccc2[nH]c(O)c(N=NC(=O)c3cccc(S(=O)(=O)N4CCCCC4)c3)c2c1,34.7,17.3,23.3,106.7*,14.8,-18.3
CCN(N=O)c1ccc(C=C2C=Cc3ccccc32)cc1,·,·,·,·,·,-41.9
CC1CC1C(=O)Nc1nc(-c2ccccn2)cs1 (stereo not given),15.8,14.5,0.2,85.1*,28.6,18.8
O=C(Nc1nnc(-c2ccc3c(c2)CCCC3)o1)C1CCCCC1,-27.5,-44.1,-25.5,81.4*,14.0,-20.3
CCC(=O)Nc1nnc(-c2ccccn2)o1,4.3,5.2,6.6,-0.7,2.1,-12.9
O=C(O)CC/C(=N/Nc1ncc(C(F)(F)F)cc1Cl)C(=O)O,-1.7,10.7,5.0,-5.7,-1.8,-10.9
O=C(COC(=O)c1c[nH]c2ccccc12)Nc1cccc(F)c1,4.4,-14.0,-3.5,·,20.8,·
COc1ccc(N2C(=O)C3CCCN3C2=S)cc1 (stereo not given),7.9,0.4,-3.8,-3.3,-6.7,9.4
CC1CCN(C(=O)c2ccc(NS(=O)(=O)c3ccc4[nH]c(=O)[nH]c4c3)cc2)CC1,-6.9,-24.2,0.0,-0.2,14.9,8.8
Cc1cc(C)c2c(c1C)C(=O)CCC2,·,·,·,·,·,9.5
COc1ccc(N2CCN(c3c(S(=O)(=O)c4ccccc4)cnc4ccc(OC)cc34)CC2)cc1,-1.8,-23.2,-55.7,12.1,17.4,104.3*
O=C(O)CN1C(=O)/C(=C\c2ccccc2OCc2ccc(Cl)cc2Cl)SC1=S,24.6,3.1,18.8,70.7*,22.6,-13.1
COCc1cc(=O)[nH]c(Nc2nc3ccc(C)cc3o2)n1,12.8,11.6,2.2,69.7*,-10.8,-2.2
Cc1cc2c(cc1C)-c1c(ssc1=Nc1ccc(S(N)(=O)=O)cc1)C(C)(C)N2,3.4,10.1,8.6,50.0*,6.6,0.1
O=C(Nc1ccncc1)c1ccc(NS(=O)(=O)c2ccc3[nH]c(=O)[nH]c3c2)cc1,1.5,-12.2,5.9,-2.2,8.6,10.3
CN(CC(=O)Nc1c(Cl)cccc1Cl)C(=O)Cn1[nH]c(=O)c2ccccc2c1=O,-7.4,-6.8,5.9,·,4.8,-1.0
COC(=O)C1CCN(C(=O)c2ccc3nccnc3c2)CC1,-7.2,-3.9,6.4,6.0,5.8,-3.4
S=C(Nc1ccc(Oc2ccccc2)cc1)NC1CCCCCC1,·,·,·,18.1,·,-60.6
Cc1c(CCC(=O)O)c(=O)oc2cc3occ(-c4ccc(Br)cc4)c3cc12,36.8,13.3,25.3,76.6*,13.3,-65.6
SMILES,tim23-1 inh,tim10-1 inh,TIM10 inh,SKKanGAS inh,NALP3 yeast inh,PfHsp90 set2
CC(Oc1ccc(Br)cc1)c1nc2c3ccccc3nc(=S)n2[nH]1 (stereo not given),44.9,37.9,37.9,92.3*,36.2,-9.8
CCn1c(CNc2ccc(Cl)cc2)nnc1SCc1ccc(C)cc1,-5.5,-3.5,-4.9,9.2,7.2,80.6*
Cc1ccccc1Nc1c(-c2ccccn2)nc2c(C)cccn12,11.7,2.9,28.0,81.1*,-85.9,-50.4
CCCCNC(=S)Nc1cccc(S(=O)(=O)NC2=NCCC2)c1,-0.2,10.0,3.1,-3.7,29.0,-1.5
CC(C)Sc1cc(N2CCCC2)nc(-c2ccc(F)cc2)n1,12.3,-3.8,-5.6,76.0*,16.6,-2.9
O=C(NCCO)c1ccc2c3n(nc2c1)-c1ccc(Cl)cc1CO3,-4.9,10.5,1.4,-7.8,7.4,6.1
CCS(=O)(=O)N1CCC2(CC1)OCCN2S(=O)(=O)c1ccc(OC)cc1,4.6,-8.4,-2.1,2.5,12.0,22.3
N/C(=N\OC(=O)c1ccncc1)c1cccc([N+](=O)[O-])c1,12.7,18.5,16.7,3.6,5.1,-26.1
S=c1[nH]nc(COc2ccc(Cl)cc2)n1Cc1ccccc1,3.1,13.9,25.6,1.9,15.2,5.2
CCCCCCCn1c(NC(=O)CC)nc2ccccc21,32.9,34.6,16.7,103.8*,39.8,-20.6
Cc1c(C(=S)Nc2ccccc2)cnn1-c1ccccc1,23.3,32.9,20.7,-9.1,37.5,10.6
CCOc1ccc(C(=O)NCC(=O)OCC(=O)Nc2nnc(-c3ccccc3)o2)cc1,5.3,-1.7,-5.4,·,11.9,3.5
CCc1cc(=O)[nH]c(SCC(=O)N2CCOCC2)n1,1.1,-17.5,-5.7,-0.3,13.1,-7.9
C/C(=N\NC(=O)c1cc2ccccc2cc1O)c1cccs1,20.9,5.5,8.4,71.1*,34.8,10.0
Cc1ccc(NC2=NCC(Cc3ccc(Br)cc3)S2)cc1 (stereo not given),4.6,21.5,0.5,85.3*,34.0,3.9
CN(CCOc1ccccc1)S(=O)(=O)c1ccccc1C#N,4.2,-14.3,-8.1,·,40.4,·
O=C(CCCC(=O)Nc1cccc(Br)c1)N/N=C/c1cc([N+](=O)[O-])ccc1O,22.5,32.5,15.8,99.2*,34.0,2.7
N#Cc1ccc(C(=O)OCCc2cc3ccccc3c(=O)o2)cc1,9.0,-12.5,-5.4,·,43.5,-15.5
O=C(O)c1ccc(N2C(=O)C3C4c5ccccc5C(Br)(c5ccccc54)C3C2=O)cc1 (stereo not given),19.9,17.5,-5.7,-0.3,5.4,29.1
Cn1c2ccccc2c(=O)c2c(=O)n(C3CCCCCC3)c(C3CCCCC3)nc21,·,·,·,33.0,·,6.0
Cc1ccc(CCNC(=O)C2CCN(S(=O)(=O)c3ccc4c(c3)NC(=O)CO4)CC2)cc1,-2.0,8.4,-2.3,2.5,9.1,-16.5
CC(C)C[C@@H]1NC(=O)N(CCCn2ccnc2)C1=O,6.8,-17.3,8.3,0.9,4.3,-3.9
